From ChEMBL document CHEMBL5724796, “Tm Shift (DSF) assay results for EUbOPEN Chemogenomics Library” (2024)
Residues, ends and D or L forms follow the SMILES beside them. *: point of attachment. Cbz = O=C(OCc1ccccc1)*; CH2F = FC*

Assays:
Conditions in all cases: Compound concentration 20.0 uM
[1] = target: Tyrosine-protein kinase ABL1 (Homo sapiens) (UniProt P00519)
[2] = target: Bromodomain-containing protein 4 (Homo sapiens) (UniProt O60885)
[3] = target: Cyclin-dependent kinase 2 (Homo sapiens) (UniProt P24941)
[4] = target: Casein kinase I isoform delta (Homo sapiens) (UniProt P48730)
Casein kinase I isoform delta (Homo sapiens), sequence (P48730 whole entry, looked up, canonical isoform): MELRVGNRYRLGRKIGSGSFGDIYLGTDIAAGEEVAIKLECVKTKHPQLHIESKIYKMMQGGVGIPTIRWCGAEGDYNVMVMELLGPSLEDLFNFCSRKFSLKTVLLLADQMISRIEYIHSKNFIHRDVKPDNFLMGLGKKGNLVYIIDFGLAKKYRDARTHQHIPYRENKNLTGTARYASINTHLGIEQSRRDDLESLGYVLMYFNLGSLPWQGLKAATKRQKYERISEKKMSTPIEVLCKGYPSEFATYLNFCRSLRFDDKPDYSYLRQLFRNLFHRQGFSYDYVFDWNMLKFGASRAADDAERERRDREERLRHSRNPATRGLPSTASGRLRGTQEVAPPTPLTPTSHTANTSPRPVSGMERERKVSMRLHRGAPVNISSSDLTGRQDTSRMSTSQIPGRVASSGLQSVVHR

[5] = target: Glycogen synthase kinase-3 beta (Homo sapiens) (UniProt P49841)
Glycogen synthase kinase-3 beta (Homo sapiens), sequence (P49841 whole entry, looked up): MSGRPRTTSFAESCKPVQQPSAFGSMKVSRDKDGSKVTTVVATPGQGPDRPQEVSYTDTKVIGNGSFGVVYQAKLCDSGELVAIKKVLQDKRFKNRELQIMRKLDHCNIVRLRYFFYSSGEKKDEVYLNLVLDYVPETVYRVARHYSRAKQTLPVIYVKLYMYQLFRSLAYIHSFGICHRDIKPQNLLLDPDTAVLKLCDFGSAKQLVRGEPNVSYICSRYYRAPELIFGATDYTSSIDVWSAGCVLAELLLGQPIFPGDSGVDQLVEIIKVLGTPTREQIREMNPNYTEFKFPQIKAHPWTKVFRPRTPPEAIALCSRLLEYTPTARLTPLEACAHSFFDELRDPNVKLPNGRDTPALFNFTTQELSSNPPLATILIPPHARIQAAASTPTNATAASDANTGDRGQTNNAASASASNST

[6] = target: Mitogen-activated protein kinase 1 (Homo sapiens) (UniProt P28482)
Mitogen-activated protein kinase 1 (Homo sapiens), sequence (P28482 whole entry): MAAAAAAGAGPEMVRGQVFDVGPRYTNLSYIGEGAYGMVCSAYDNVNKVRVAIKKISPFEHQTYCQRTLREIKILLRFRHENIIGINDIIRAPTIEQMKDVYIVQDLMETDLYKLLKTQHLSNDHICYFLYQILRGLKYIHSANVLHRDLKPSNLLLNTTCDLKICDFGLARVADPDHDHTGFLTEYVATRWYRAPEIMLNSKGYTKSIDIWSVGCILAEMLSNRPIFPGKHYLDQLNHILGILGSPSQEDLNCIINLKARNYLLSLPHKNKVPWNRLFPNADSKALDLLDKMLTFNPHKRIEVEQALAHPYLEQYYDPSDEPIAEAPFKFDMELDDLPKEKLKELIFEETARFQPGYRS

[7] = target: T1, Aurora kinase A (Homo sapiens) (UniProt O14965)
T1 sequence (whole entry): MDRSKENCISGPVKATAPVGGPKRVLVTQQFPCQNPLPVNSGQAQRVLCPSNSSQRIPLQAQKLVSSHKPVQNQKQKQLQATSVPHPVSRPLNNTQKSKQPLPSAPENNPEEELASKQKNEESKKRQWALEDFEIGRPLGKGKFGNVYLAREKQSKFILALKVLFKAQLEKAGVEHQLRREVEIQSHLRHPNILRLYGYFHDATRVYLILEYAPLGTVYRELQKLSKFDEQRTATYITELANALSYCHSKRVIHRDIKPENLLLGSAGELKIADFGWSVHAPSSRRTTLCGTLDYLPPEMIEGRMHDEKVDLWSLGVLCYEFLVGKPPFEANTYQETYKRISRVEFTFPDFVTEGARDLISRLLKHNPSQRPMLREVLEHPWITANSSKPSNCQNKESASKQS

[8] = target: T2, Transcription intermediary factor 1-alpha (Homo sapiens) (UniProt O15164)
T2 sequence (whole entry): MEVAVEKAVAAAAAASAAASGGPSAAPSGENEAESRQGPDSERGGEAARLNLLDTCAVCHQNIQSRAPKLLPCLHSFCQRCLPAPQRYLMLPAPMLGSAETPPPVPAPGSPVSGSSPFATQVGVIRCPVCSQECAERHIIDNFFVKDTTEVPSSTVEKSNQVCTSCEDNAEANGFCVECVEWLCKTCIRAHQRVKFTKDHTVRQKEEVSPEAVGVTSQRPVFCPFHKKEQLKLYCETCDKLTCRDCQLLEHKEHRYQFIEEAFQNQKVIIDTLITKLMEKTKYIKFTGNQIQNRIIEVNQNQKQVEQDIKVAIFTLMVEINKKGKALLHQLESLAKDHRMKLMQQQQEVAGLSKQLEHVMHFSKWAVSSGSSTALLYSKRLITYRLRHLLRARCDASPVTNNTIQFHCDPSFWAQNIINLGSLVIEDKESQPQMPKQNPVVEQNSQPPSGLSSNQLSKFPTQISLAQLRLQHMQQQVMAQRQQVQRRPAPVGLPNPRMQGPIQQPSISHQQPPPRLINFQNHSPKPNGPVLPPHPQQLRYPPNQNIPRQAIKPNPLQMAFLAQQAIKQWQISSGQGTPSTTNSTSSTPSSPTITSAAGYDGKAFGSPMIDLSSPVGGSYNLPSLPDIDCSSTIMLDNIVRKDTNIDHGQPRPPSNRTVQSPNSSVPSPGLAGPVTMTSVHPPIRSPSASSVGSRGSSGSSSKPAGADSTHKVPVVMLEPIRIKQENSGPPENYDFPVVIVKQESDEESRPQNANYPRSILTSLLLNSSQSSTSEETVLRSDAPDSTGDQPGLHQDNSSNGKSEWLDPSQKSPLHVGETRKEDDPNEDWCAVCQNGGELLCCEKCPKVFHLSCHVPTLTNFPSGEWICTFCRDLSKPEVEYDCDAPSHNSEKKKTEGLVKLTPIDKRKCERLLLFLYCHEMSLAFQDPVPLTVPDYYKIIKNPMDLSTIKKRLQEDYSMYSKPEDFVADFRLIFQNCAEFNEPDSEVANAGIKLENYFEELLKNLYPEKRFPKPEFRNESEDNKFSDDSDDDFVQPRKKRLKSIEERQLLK

Tyrosine-protein kinase ABL1 (Homo sapiens), sequence (P00519 whole entry): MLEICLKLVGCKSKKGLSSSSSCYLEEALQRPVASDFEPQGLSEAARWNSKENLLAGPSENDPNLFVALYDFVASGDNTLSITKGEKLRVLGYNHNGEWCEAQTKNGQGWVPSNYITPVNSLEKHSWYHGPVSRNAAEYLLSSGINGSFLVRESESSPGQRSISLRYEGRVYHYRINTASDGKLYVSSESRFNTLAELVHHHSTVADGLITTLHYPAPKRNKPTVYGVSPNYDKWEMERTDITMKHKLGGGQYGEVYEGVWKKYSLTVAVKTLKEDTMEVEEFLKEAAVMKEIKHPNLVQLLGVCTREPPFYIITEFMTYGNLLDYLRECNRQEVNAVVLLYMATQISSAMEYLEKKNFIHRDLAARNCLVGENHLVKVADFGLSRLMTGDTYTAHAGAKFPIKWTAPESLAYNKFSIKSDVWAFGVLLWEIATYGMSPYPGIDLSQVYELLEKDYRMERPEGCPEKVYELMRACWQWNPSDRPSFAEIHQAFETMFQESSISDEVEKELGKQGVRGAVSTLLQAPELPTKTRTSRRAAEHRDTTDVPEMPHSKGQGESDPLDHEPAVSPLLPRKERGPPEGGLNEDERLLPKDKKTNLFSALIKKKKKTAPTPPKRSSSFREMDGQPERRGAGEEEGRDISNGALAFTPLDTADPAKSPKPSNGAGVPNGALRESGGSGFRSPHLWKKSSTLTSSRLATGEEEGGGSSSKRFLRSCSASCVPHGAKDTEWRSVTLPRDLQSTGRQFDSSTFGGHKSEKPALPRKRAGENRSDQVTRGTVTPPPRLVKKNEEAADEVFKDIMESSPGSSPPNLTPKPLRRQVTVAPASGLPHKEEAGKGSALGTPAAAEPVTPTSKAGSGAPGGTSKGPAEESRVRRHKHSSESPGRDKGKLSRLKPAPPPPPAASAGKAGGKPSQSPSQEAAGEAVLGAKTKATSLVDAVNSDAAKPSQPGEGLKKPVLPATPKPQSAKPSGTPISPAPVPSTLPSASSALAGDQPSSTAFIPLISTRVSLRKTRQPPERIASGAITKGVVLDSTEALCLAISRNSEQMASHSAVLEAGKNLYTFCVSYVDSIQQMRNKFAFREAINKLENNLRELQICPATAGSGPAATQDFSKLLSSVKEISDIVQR

Compound | ΔTm [1] [°C] | ΔTm [2] [°C] | ΔTm [3] [°C] | ΔTm [4] [°C] | ΔTm [5] [°C] | ΔTm [6] [°C] | ΔTm [7] [°C] | ΔTm [8] [°C]
C[C@@H](COCCC(=O)N1CCN(c2ncc(C(F)(F)F)cn2)CC1)Nc1cn[nH]c(=O)c1C(F)(F)F | 0.66 | -3.06 | -0.01 | -0.13 | 0 | 0.21 | -2.44 | -0.58
CNC(=O)c1cnc(N2CCC[C@H](N)C2)nc1Nc1cc(C(C)C)nc(C(C)C)c1 | 0.5 | -1.65 | 0.07 | 1.75 | -0.33 | 0.06 | -0.12 | -1
O=C(NC(Cc1ccccc1)C(=O)NC(Cc1ccccc1)C(=O)CF)OCc1ccccc1 (stereo not drawn) (Cbz-Phe-Phe-CH2F; configuration not given here) | 0.45 | -0.83 | 0.11 | -0.3 | 0.04 | 0.22 | -2.32 | 1.22
O=c1[nH]ccc2cc(F)c(NS(=O)(=O)c3ccc(N4CC[C@@H](O)C4)s3)cc12 | 0.78 | -1.78 | 0.35 | 0.39 | -0.79 | 0.11 | -0.16 | -0.69
COCc1nc(C(F)(F)F)[nH]c1-c1cc(C(=O)N2CC(c3ccc(C#N)cc3)C2)c(C)cc1C | 0.13 | -3.21 | -0.08 | -0.27 | -1.21 | 0.07 | -2.54 | -1.79
O=C(c1ccc2c(ccn2-c2ccc(F)cc2)c1)N1CC(N2CCN(C(=O)c3nccs3)CC2)C1 | 0.62 | -3.81 | -1.22 | -0.29 | -1.59 | 0 | -3.69 | -0.34
Cc1cc(C)c(CNC(=O)c2cc(Cl)c3c(c2C)O[C@@](C)([C@H]2CC[C@H](N(C)C)CC2)O3)c(=O)[nH]1 | 0.37 | -1.88 | 0.46 | 0.43 | -0.76 | 0.07 | -0.52 | -2.02
CC(=O)O[C@]1(C(C)=O)CC[C@H]2[C@@H]3C=C(Cl)C4=CC(=O)[C@@H]5C[C@@H]5[C@]4(C)[C@H]3CC[C@@]21C | 0.36 | -1.71 | 0.15 | 0.16 | -0.72 | -0.22 | -1.49 | -1.08
COc1cc(Cl)ccc1C1=CN(c2ccc(-c3ccccc3OC)cc2)C2=NCCCN12 | 0.67 | -3.63 | -0.6 | -0.21 | -0.51 | -0.14 | -2.63 | -1.41
Nc1ccccc1NC(=O)c1ccc(CNC(=O)OCc2cccnc2)cc1 | 0.63 | -1.69 | 0.81 | 0.33 | -0.75 | 0.21 | 0.05 | -1.42
CCc1nc2c(C)cc(N3CCN(CC(=O)N4CC(O)C4)CC3)cn2c1N(C)c1nc(-c2ccc(F)cc2)c(C#N)s1 | 0.01 | 2.78 | 0.06 | 0.35 | -0.27 | 0.06 | -2.2 | 0.03
Cc1cc(Cn2c(=O)n(Cc3cnc(C)s3)c(=O)c3cc(S(=O)(=O)NC4(C)CC4)ccc32)n(C)n1 | 0.2 | -4.6 | 0.24 | 0.39 | -0.6 | 0.1 | -3.34 | -1.26
CC[C@H](C)[C@H](NC(=O)[C@H](CCC(=O)O)NC(=O)[C@@H](NC(C)=O)C(C)C)C(=O)N[C@H](C=O)CC(=O)O (Ac-VEID-aldehyde) | -0.05 | -2.59 | -0.23 | -0.08 | -0.35 | -0.47 | -1.47 | -0.43
CC(=O)NCC(=O)N1CCC[C@@H]1B(O)O | 0.26 | -0.72 | 1.18 | -0.18 | -0.78 | 0.14 | -1.86 | 0.93
O=C(NCc1ccc(Cl)cc1)C1CCN(S(=O)(=O)c2cc(Cl)cc(Cl)c2)CC1 | 0.35 | -2.83 | 0.17 | -0.37 | -1.43 | 0.06 | -1.55 | 0.02
Nc1cc(F)ccc1NC(=O)c1ccc(CNC(=O)/C=C/c2cccnc2)cc1 | 0.72 | -1.97 | -0.55 | 0.17 | -1.09 | -3.81 | -0.25 | -1.2
C=CCc1cccc(CNc2nc3ccccc3n2CCC)c1O | 0.28 | -1.55 | 0.45 | 0.21 | 0.95 | 0.22 | -1.56 | 0.59
COc1ccc(Cc2nc(O)c3c(C)nc([C@@H](CCCc4ccccc4)[C@@H](C)O)n3n2)cc1OC | -0.12 | -2.72 | 0 | -0.14 | 1.15 | 0.16 | -1.36 | -0.56
CC1(C)CC[C@]2(C(=O)O)CC[C@]3(C)C(=CC[C@@H]4[C@@]5(C)C=C(O)C(=O)C(C)(C)[C@@H]5CC[C@]43C)[C@@H]2C1 | 0.5 | -3.51 | -0.16 | -1.03 | -1.79 | -3.78 | -4.25 | 0.88
Cc1cc(/N=N/c2ccc(S(=O)(=O)Nc3ccccn3)cc2)c(N)cc1O | 0.27 | 9 | 1.3 | -0.2 | -0.93 | 0.31 | -2.28 | 1
CN(CCOc1ccc(-c2ccc3c(c2)OCO3)cc1C(C)(C)C)CC(=O)O | 0.97 | -3.79 | -0.18 | -0.21 | -0.2 | 0.46 | -0.74 | -0.19
NC(=O)c1cnc(N[C@@H]2CCCC[C@@H]2N)nc1Nc1cccc(-n2nccn2)c1 | 3.49 | -1.09 | 5.92 | 6.3 | 5.98 | 4.33 | 2.17 | 0.1
